# Activity calls are given as the source filed them. The rule behind the calls is not given here.
# How the values were obtained:
# [1] = target: Muscarinic acetylcholine receptor M1 (Rattus norvegicus) (UniProt P08482); assay: potentiation of ACh response at hM5 and rM1 – CHO cells, calcium, ACh EC10, single 30 µM, SAR follow-up (AID 2665); conditions: rat M1 potentiation, CHO calcium; at 30 µM; stronger effect = higher value;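 note: 100% = response to a maximal acetylcholine concentration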
# [2] = target: Muscarinic acetylcholine receptor M5 (Homo sapiens) (UniProt P08912); assay: as above; conditions: CHO hM5 calcium flux, ACh EC10 potentiation; at 30 µM; stronger effect = higher value
# Muscarinic acetylcholine receptor M5 (Homo sapiens), sequence (P08912 whole entry, looked up): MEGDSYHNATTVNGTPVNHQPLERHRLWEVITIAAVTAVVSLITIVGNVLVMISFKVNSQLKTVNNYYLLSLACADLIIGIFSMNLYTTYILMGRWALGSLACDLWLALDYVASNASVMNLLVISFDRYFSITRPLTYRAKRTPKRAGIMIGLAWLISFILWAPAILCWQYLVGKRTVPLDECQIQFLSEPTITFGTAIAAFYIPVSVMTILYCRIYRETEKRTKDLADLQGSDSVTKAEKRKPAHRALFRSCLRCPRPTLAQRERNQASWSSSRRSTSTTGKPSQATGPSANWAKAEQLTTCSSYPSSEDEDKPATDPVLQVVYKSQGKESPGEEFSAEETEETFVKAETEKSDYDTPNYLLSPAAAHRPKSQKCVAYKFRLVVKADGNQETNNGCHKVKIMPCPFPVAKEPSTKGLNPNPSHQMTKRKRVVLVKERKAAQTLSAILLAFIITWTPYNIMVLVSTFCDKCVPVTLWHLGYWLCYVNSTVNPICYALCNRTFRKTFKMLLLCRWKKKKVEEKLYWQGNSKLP
SMILES,% ACh max response [1],% ACh max response [2]
O=C1C(=O)N(Cc2ccccc2C(F)(F)F)c2ccc(Cl)cc21,29.6%,48.4% (active)
O=C1C(=O)N(Cc2ccc(Br)cc2)c2ccc(OC(F)(F)F)cc21,13.2%,47.6% (active)
Cc1ccccc1CN1C(=O)C(=O)c2cccc(Cl)c21,32.8%,32.6% (inactive)
COc1cccc(CN2C(=O)C(=O)c3ccccc32)c1,19.4%,28% (inactive)
Cc1ccc2c(c1)C(=O)C(=O)N2Cc1ccc(C(F)(F)F)cc1,22.9%,35.5% (inactive)
O=C1C(=O)N(Cc2ccccc2F)c2ccc(OC(F)(F)F)cc21,11.3%,51.8% (active)
O=C1C(=O)N(Cc2ccccc2C(F)(F)F)c2c(Cl)cccc21,31.1%,14% (inactive)
COc1ccc(CCN2C(=O)C(=O)c3ccccc32)cc1,38.6%,51.7% (active)
O=C1C(=O)N(Cc2ccc(Br)cc2)c2ccc(Cl)cc21,26.1%,32% (inactive)
O=C1C(=O)N(Cc2ccccc2C(F)(F)F)c2c(F)cccc21,41.3%,30.9% (active)
COc1cccc(CN2C(=O)C(=O)c3cccc(F)c32)c1,51.1%,52% (active)
Cc1ccccc1CN1C(=O)C(=O)c2cc(OC(F)(F)F)ccc21,26.2%,60% (active)
COc1ccc(CN2C(=O)C(=O)c3cc(OC(F)(F)F)ccc32)cc1,12.7%,60.7% (active)
O=C1C(=O)N(Cc2c(F)cccc2F)c2ccc(OC(F)(F)F)cc21,13.6%,29.8% (inactive)
O=C1C(=O)N(Cc2ccc(C(F)(F)F)cc2)c2ccc(OC(F)(F)F)cc21,25.7%,67.2% (active)
O=C1C(=O)N(Cc2ccc(Br)cc2F)c2ccc(F)cc21,70.5%,64% (active)
O=C1C(=O)N(Cc2ccc(-c3ccc(Cl)cc3)cc2)c2ccccc21,45.1%,6.53% (active)
O=C1C(=O)N(Cc2ccccc2Cl)c2c(F)cccc21,18.5%,20.3% (inactive)
O=C1C(=O)N(Cc2c(F)cccc2F)c2ccc(Cl)cc21,27.3%,31.8% (inactive)
COc1cccc(CN2C(=O)C(=O)c3cc(F)ccc32)c1,32.3%,41.6% (active)
COc1ccccc1-c1ccc(CN2C(=O)C(=O)c3ccccc32)cc1,47.6%,58.1% (active)
O=C1C(=O)N(Cc2ccccc2Cl)c2ccc(OC(F)(F)F)cc21,12.3%,51.9% (active)
Cc1ccccc1CN1C(=O)C(=O)c2cc(Cl)ccc21,27.6%,47.3% (active)
Cc1cccc2c1N(Cc1ccccc1F)C(=O)C2=O,24.9%,24.6% (inactive)
O=C1C(=O)N(Cc2ccc(OC(F)(F)F)cc2)c2ccc(Cl)cc21,31.3%,47.1% (active)

SMILES,% ACh max response [1],% ACh max response [2]
O=C1C(=O)N(Cc2ccc(Br)cc2)c2c(F)cccc21,62.7%,51.7% (active)
COc1cccc(CN2C(=O)C(=O)c3cccc(Cl)c32)c1,46.9%,38.7% (active)
O=C1C(=O)N(Cc2ccc(Br)cc2F)c2c(F)cccc21,39.2%,46.3% (active)
O=C1C(=O)N(CCc2ccc(Br)cc2)c2ccccc21,52.4%,65% (active)
O=C1C(=O)N(Cc2ccc(C(F)(F)F)cc2)c2c(Cl)cccc21,67%,70.8% (active)
COc1ccc(CN2C(=O)C(=O)c3cc(Cl)ccc32)cc1,20.3%,32.6% (inactive)
O=C1C(=O)N(Cc2ccc(C(F)(F)F)cc2)c2c(F)cccc21,60.9%,71.1% (active)
O=C1C(=O)N(Cc2ccc(OC(F)(F)F)cc2)c2c(Cl)ccc(Cl)c21,16%,23.2% (inactive)
Cc1ccc2c(c1)C(=O)C(=O)N2Cc1ccc(Br)cc1F,22.3%,27.8% (inactive)
O=C1C(=O)N(Cc2ccccc2F)c2ccc(Cl)cc21,23%,36.3% (inactive)
O=C1C(=O)N(Cc2c(F)cccc2F)c2c(Cl)ccc(Cl)c21,16.4%,12.2% (inactive)
O=C1C(=O)N(Cc2ccc(F)cc2F)c2ccc(OC(F)(F)F)cc21,25.9%,61.9% (active)
Cc1ccc2c(c1)C(=O)C(=O)N2Cc1ccccc1C(F)(F)F,17.8%,30.6% (inactive)
COc1ccc(CCN2C(=O)C(=O)c3cc(OC(F)(F)F)ccc32)cc1,,88.3% (active)
Cc1ccc2c(c1)C(=O)C(=O)N2Cc1ccccc1C,20.2%,29.9% (inactive)
O=C1C(=O)N(Cc2ccc(-c3cc(F)ccc3F)cc2)c2ccc(OC(F)(F)F)cc21,,80.9% (active)
O=C1C(=O)N(Cc2ccccc2F)c2c(Cl)cccc21,50.4%,49.5% (active)
O=C1C(=O)N(Cc2ccc(Br)cc2)c2c(Cl)ccc(Cl)c21,12.1%,20.7% (inactive)
O=C1C(=O)N(Cc2ccc(OC(F)(F)F)cc2)c2ccc(OC(F)(F)F)cc21,13.8%,58.9% (active)
O=C1C(=O)N(Cc2ccc(-c3ccc(Cl)c(Cl)c3)cc2)c2ccccc21,35.3%,56.3% (active)
O=C1C(=O)N(Cc2ccc(Br)cc2F)c2c(Cl)ccc(Cl)c21,9.93%,12.4% (inactive)
O=C1C(=O)N(Cc2ccc(OC(F)(F)F)cc2)c2c(F)cccc21,51.8%,57.7% (active)
COc1cccc(CN2C(=O)C(=O)c3cc(Cl)ccc32)c1,16.9%,27.9% (inactive)
COc1cccc(CN2C(=O)C(=O)c3cc(C)ccc32)c1,14.5%,29.6% (inactive)
O=C1C(=O)N(Cc2ccc(-c3ccccc3)cc2)c2ccc(OC(F)(F)F)cc21,,82.7% (active)

SMILES,% ACh max response [1],% ACh max response [2]
COc1ccc(-c2ccc(CN3C(=O)C(=O)c4cc(OC(F)(F)F)ccc43)cc2)cc1,,46% (active)
COc1ccccc1-c1ccc(CN2C(=O)C(=O)c3cc(OC(F)(F)F)ccc32)cc1,,72.6% (active)
O=C1C(=O)N(Cc2ccc(-c3ccc(Cl)nc3)cc2)c2ccc(OC(F)(F)F)cc21,,88.2% (active)
COc1cccc(CN2C(=O)C(=O)c3cc(OC(F)(F)F)ccc32)c1,28.6%,70.1% (active)
O=C1C(=O)N(Cc2ccccc2Cl)c2ccc(Cl)cc21,21.3%,44.4% (active)
O=C1C(=O)N(Cc2ccc(-c3ccc(F)nc3)cc2)c2ccc(OC(F)(F)F)cc21,,78.8% (active)
COc1ccc(CN2C(=O)C(=O)c3cc(F)ccc32)cc1,41.1%,38.3% (active)
Cn1cc(-c2ccc(CN3C(=O)C(=O)c4cc(OC(F)(F)F)ccc43)cc2)cn1,,86.8% (active)
O=C1C(=O)N(Cc2c(F)cccc2F)c2ccc(F)cc21,27.6%,31.1% (inactive)
Cc1ccccc1CN1C(=O)C(=O)c2ccccc21,43.2%,36.3% (active)
O=C1C(=O)N(Cc2c(F)cccc2F)c2c(Cl)cccc21,38.8%,23.6% (inactive)
Cc1ccccc1CN1C(=O)C(=O)c2cccc(F)c21,30.2%,27.5% (inactive)
O=C1C(=O)N(Cc2ccc(-c3ccsc3)cc2)c2ccc(OC(F)(F)F)cc21,,92.3% (active)
O=C1C(=O)N(Cc2ccc(F)cc2F)c2ccc(Cl)cc21,32.4%,44.9% (active)
O=C1C(=O)N(Cc2ccccc2F)c2ccc(F)cc21,40.1%,46.2% (active)
O=C1C(=O)N(Cc2ccc(F)cc2F)c2ccc(F)cc21,47.3%,60.3% (active)
O=C1C(=O)N(Cc2ccccc2C(F)(F)F)c2ccc(OC(F)(F)F)cc21,22.6%,56.5% (active)
COc1cccc(CN2C(=O)C(=O)c3c(Cl)ccc(Cl)c32)c1,13.3%,35.1% (inactive)
O=C1C(=O)N(Cc2ccccc2Cl)c2ccccc21,43.4%,42% (active)
O=C1C(=O)N(Cc2ccc(-c3ccc(Cl)nc3)cc2)c2ccccc21,37.1%,47.8% (active)
O=C1C(=O)N(Cc2ccc(-c3ccc(Cl)cc3)cc2)c2ccc(OC(F)(F)F)cc21,,45.5% (active)
O=C1C(=O)N(CCc2ccc(Br)cc2)c2ccc(OC(F)(F)F)cc21,,81.1% (active)
CCCOc1ccc(-c2ccc(CN3C(=O)C(=O)c4cc(OC(F)(F)F)ccc43)cc2)cc1,,31.8% (inactive)
O=C1C(=O)N(Cc2ccc(-c3ccc(Cl)c(Cl)c3)cc2)c2ccc(OC(F)(F)F)cc21,,73.5% (active)
